# Source: PubChem (NMMLSC)
# This is a sample that favours compounds with a hit; in the whole collection about 1.2% have one here.
# RGS8-Gao reg: regulators of human RGS8-Galphao interaction; P09471; multiplexed bead flow cytometry, RGS8-Galphao binding; actives lie on both sides; response (percent of control binding), % at 10 µM; 0.34% of 220,000 active; AID 1423; in the data active = response below about 60% or above about 140%; inactive = in between;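 also: Galphao activated as the GDP aluminium fluoride complex binding bead-coupled RGS8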
# Target sequence (P09471 whole entry, looked up): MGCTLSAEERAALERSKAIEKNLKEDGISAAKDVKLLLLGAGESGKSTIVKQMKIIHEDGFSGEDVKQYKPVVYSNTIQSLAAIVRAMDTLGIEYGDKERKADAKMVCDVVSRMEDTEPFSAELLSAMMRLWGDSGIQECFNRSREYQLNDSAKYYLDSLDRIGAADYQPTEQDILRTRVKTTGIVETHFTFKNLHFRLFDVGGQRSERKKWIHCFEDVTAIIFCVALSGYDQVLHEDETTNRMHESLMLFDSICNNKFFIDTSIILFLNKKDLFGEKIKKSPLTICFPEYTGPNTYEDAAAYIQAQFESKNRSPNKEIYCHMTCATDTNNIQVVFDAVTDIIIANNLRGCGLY
# RGS4-Gao reg: modulates binding of RGS4 to human Galphao; AID 1415; binding response (% of control), % at 10 µM; P09471; Multiplexed bead flow cytometry; actives lie on both sides; 0.33% of 220,000 active; in the data active = binding response below about 49% or above about 150%; inactive = in between;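 also: fluorescent Galphao activated with aluminum fluoride binding bead-coupled RGS4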
# RGS16-Gao: RGS16-Galphao interaction regulator (human). binding response (% of control), % at 10 µM. 0.38% of 220,000 active. O15492+P09471. AID 1441. bead-based flow cytometry RGS16-Galphao binding, fluorescence; actives lie on both sides;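 also: Galphao activated by GDP with aluminum fluoride before binding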
# RGS7-Gao: regulators of human RGS7-Galphao interaction. P09471. Multiplexed bead flow cytometry, RGS7-Galphao binding; actives lie on both sides. AID 1439. 0.35% of 220,000 active. binding response (% of control), % at 10 µM; in the data active = binding response below about 49% or above about 150%; inconclusive = no clear call, values can overlap the other calls; inactive = in between;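 also: fluorescent Galphao held in activated GDP-AlF4 state binding bead-coupled RGS7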
# Avidin fluor: avidin bead compound fluorescence profile; Avidin beads, compound fluorescence 488/530 nm, flow cytometry; active compounds read high; fluorescence (KMESF) at 10 µM; AID 1775; 0.38% of 220,000 active; in the data active = fluorescence above about 47
# GSH fluor: compound fluoresces at 488/530 nm on GSH beads. GSH beads flow cytometry, compound fluorescence 488/530 nm; active compounds read high. fluorescence (KMESF) at 10 µM. 0.25% of 190,000 active; in the data active = fluorescence above about 89;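 also: glutathione beads carrying GST-tagged Bcl family fusion proteins plus one bare bead set; values are compound well signal with DMSO vehicle wells as background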
# RGS4-Gao HTS: regulators of human RGS4-Galphao interaction; shares compounds with RGS16-Gao; multiplexed bead flow cytometry, RGS–Galpha-o binding; RGS4–Galpha-o binding response, % at 10 µM; 99% of 1,600 active; AID 1504;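 also: fluorescently labeled Galpha-o bound to GDP with aluminium fluoride binding biotinylated RGS beads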
# Avidin counter: counter-screen: compounds disrupting biotin binding to avidin beads; AID 1783; streptavidin beads, fluorescein-biotin binding, flow cytometry; shares compounds with RGS16-Gao; inhibition, % at 10 µM; 1,700 tested, under 10 active;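 active = inhibition above 50%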;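 also: median green fluorescence of gated singlet beads compared with DMSO control wells; 0% = DMSO wells and 100% = complete loss of bead fluorescence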
# RGS8-Gao confirm: confirmation of regulators of human RGS8-Galphao interaction; shares compounds with RGS16-Gao; bead-based flow cytometry RGS8-Galphao binding, fluorescence; actives lie on both sides; binding response (% of control), % at 10 µM; 3% of 1,700 active; in the data active = binding response below about 72% or above about 130%; inactive = in between;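 also: Galphao activated as GDP AlF4 complex before binding bead RGS8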
# RGS7-Gao confirm: RGS7-Galphao interaction regulation, single point confirmation | response (percent of control binding), % at 10 µM | shares compounds with RGS16-Gao | bead-based flow cytometry RGS7-Galphao binding; actives lie on both sides | 7.8% of 1,700 active; in the data active = response below about 75% or above about 130%; inactive = in between;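 also: fluorescent Galphao activated with GDP and aluminum fluoride binding bead-coupled RGS7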
# RGS16-Gao conf: RGS16-Galphao interaction regulation, single point confirmation; shares compounds with RGS16-Gao; response (% of control binding), % at 10 µM; bead-based flow cytometry, RGS16-Galphao binding; actives lie on both sides; 4% of 1,700 active; in the data active = response below about 74% or above about 130%; inactive = in between;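 also: Galphao activated as the GDP aluminium fluoride complex binding bead-coupled RGS16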
# RGS4-Gao single: RGS4-Galphao interaction regulation, single point confirmation | binding response (% of control), % at 10 µM | shares compounds with RGS16-Gao | 4% of 1,700 active | AID 1840 | RGS4-Galphao binding, multiplexed bead flow cytometry; actives lie on both sides; in the data active = binding response below about 74% or above about 130%; inactive = in between
# RGS19-Gao conf: confirmation of regulators of human RGS19-Galphao interaction | bead-based flow cytometry RGS19-Galphao binding; actives lie on both sides | response (percent of control binding), % at 10 µM | shares compounds with RGS16-Gao | 5% of 1,700 active | AID 1841; in the data active = response below about 50% or above about 160%; inactive = in between;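 also: 100% = no compound control and 0% = blank background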
# Target sequence (P09471 whole entry, looked up): as above
# Target sequence (P49795 whole entry, looked up): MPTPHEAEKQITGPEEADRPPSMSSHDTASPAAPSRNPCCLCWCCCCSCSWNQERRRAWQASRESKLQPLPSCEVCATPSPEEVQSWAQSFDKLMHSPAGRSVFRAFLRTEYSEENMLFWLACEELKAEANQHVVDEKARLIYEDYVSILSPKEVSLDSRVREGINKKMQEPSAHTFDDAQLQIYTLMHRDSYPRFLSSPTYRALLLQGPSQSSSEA
# * marks the source's active call; other numbers are inactive results; ? = inconclusive; . = no result shown; [ ] = dose if it differs, or a comment. Unless noted, no rule for the calls is given here.
SMILES,RGS8-Gao reg,RGS4-Gao reg,RGS16-Gao,RGS7-Gao,Avidin fluor,GSH fluor,RGS4-Gao HTS,Avidin counter,RGS8-Gao confirm,RGS7-Gao confirm,RGS16-Gao conf,RGS4-Gao single,RGS19-Gao conf
Cc1nn(C)c(C(=O)N/N=C/c2ccc(Br)cc2)c1Cl,58.0*,46.2*,40.9,40.1*,6,10,.,1.6,99.7,103.5,100.8,100.6,100.0
CCOC(=O)c1c(NC(=O)COC)sc(C(C)=O)c1C,100.8,104.5,111.2,104.1,11,54,.,.,.,.,.,.,.
COc1ccc(NC(=O)CSc2ncnc3c2cnn3CCc2ccccc2)cc1,19.3*,-20.0*,-12.1*,0.3*,0,9,.,-1.2,100.5,100.8,100.9,102.9,103.1
CC1CC(=O)Nc2ccccc2N1C(=O)Nc1ccc(F)cc1 (stereo not drawn),94.5,.,.,.,.,.,.,0.5,100.6,99.3,99.4,98.8,96.6
O=C(NCc1ccc2c(c1)CCO2)Nc1ccccc1,101.6,105.1,104.9,?,6,.,.,.,.,.,.,.,.
O=C(Nc1ccc2c(c1)OCO2)N1CCN(c2ccccc2Cl)CC1,100.0,103.2,99.7,99.0,14,14,.,.,.,.,.,.,.
O=C(NCc1cccnc1)c1ccccc1CCc1ccccc1,102.2,103.7,102.8,?,9,16,.,.,.,.,.,.,.
COc1cccc(NC(=O)Nc2nnc(-c3ccccc3SCc3ccccc3)s2)c1,105.3,104.7,105.6,101.4,7,9,.,.,.,.,.,.,.
Cc1c(C(=O)NNC(=S)Nc2cccc(Cl)c2)nnn1-c1ccccc1,103.1,102.5,105.3,105.8,6,7,.,.,.,.,.,.,.
OCCOCCN1CCN(C(=S)Nc2ccccc2)CC1,100.4,100.8,105.8,99.2,22,10,.,.,.,.,.,.,.
Cc1ccc2nc(-c3ccc(NC(=O)CNC4CC4)cc3)sc2c1,90.5,108.1,83.0,217.1*[activator],101*,21,108.1*,-0.2,97.7,94.6,97.1,97.2,90.9
O=c1ccc2cc(S(=O)(=O)N3CCN(c4cc(Cl)ccc4Cl)CC3)ccc2o1,.,.,.,.,.,42,.,-1.6,100.0,102.0,100.7,100.8,103.1
CC1=CC(C)(C)Nc2ccccc21,62.9,76.5,13.1*,73.4,4,13,76.5*,0.4,99.9,99.7,101.6,103.1,104.2
CC1=NCCN1CCNC(=O)Nc1cc(C)cc(C)c1,67.4,46.9*,46.6,?,3,.,.,-1.1,101.3,101.1,102.2,101.7,101.2
CC(=O)N1CCN(C(=S)NCc2ccccc2)CC1,138.4,109.7,256.9*[activator],106.3,6,16,109.7*,-2.0,99.3,102.1,97.2,97.4,93.7
O=C(COC(=O)c1cccc(S(=O)(=O)NCc2ccccc2)c1)NCC1CCCO1 (stereo not drawn),98.9,98.6,96.4,?,8,26,.,.,.,.,.,.,.
Cc1onc(-c2ccccc2Cl)c1C(=O)NCc1cccs1,103,101,103,102,17,22,.,.,.,.,.,.,.
CCOc1ncccc1C(=O)OCC(=O)c1ccc(C)c(C)c1,95.9,93.1,93.9,90.0,9,16,.,.,.,.,.,.,.
COc1ccccc1NCCC(=O)OCC(=O)NCc1ccco1,102.6,96.2,107.2,90.0,5,9,.,.,.,.,.,.,.
CCc1ccccc1NCC(=O)Nc1ccc(Cl)c(C(F)(F)F)c1,76.0,93.9,20.1*,92.4,7,6,93.9*,-2.7,114.1,100.8,114.3,102.5,96.0
O=C(N=Nc1c(O)[nH]c2ccc(Br)cc12)c1cc(-c2cccc3ccccc23)n[nH]1,67.2,89.2,8.3*,83.3,9,9,89.2*,-1.0,93.3,89.8,98.2,96.3,122.8
COc1ccccc1NC(=O)CN(c1ccc([N+](=O)[O-])cc1)S(=O)(=O)c1ccccc1,84.9,112.9,184.9*[activator],78.8,6,15,112.9*,-1.7,99.5,98.0,102.0,100.5,101.6
Cc1ccccc1-c1oc(C)c(C)[n+]1[O-],104.0,100.5,104.1,108.4,13,15,.,.,.,.,.,.,.
COc1ccc(/C=C2\N=C(SC)N(C)C2=O)cc1,101.2,101.3,103.9,101.0,11,8,.,.,.,.,.,.,.
CCOC(=O)c1ccc(NCn2c(=O)oc3ccccc32)cc1,87.8,96.8,-14.5*,91.7,10,22,96.8*,-1.7,100.4,98.8,97.5,101.6,102.3
SMILES,RGS8-Gao reg,RGS4-Gao reg,RGS16-Gao,RGS7-Gao,Avidin fluor,GSH fluor,RGS4-Gao HTS,Avidin counter,RGS8-Gao confirm,RGS7-Gao confirm,RGS16-Gao conf,RGS4-Gao single,RGS19-Gao conf
CNc1ccc(S(=O)(=O)NCC(=O)OCC(=O)Nc2cccc(Cl)c2Cl)cc1[N+](=O)[O-],104.5,105.5,112.5,107.4,14,7,.,.,.,.,.,.,.
CCN1CCN(C(=S)c2ccc(OCC(=O)N3CCOCC3)cc2)CC1,17.1*,8.1*,5.2*,8.8*,-2,20,.,0.1,107.5,100.1,109.6,102.4,131.7
Cc1ccc(NC(=O)CSc2nc3ccccc3c(=O)n2CCCN2CCCCC2)cc1Cl,148.8*[activator],114.8,300.3,121.2,9,5,114.8*,0.7,100.6,61.5*,86.6,71.5*,71.8
CC1CCN(CCCn2c(SCC(=O)Nc3ccccc3Cl)nc3ccccc3c2=O)CC1,145.0*[activator],119.5,265.4,126.8,11,15,119.5*,-0.1,101.9,106.3,102.7,102.6,104.3
CC1(C)Cc2ccccc2-c2nnc(-c3ccc4ccccc4n3)n21,74.4,78.2,18.9*,85.1,5,17,78.2*,1.3,103.7,100.8,106.1,104.9,93.2
O=C(NNC(=S)Nc1ccc(Br)cc1Cl)c1ccncc1,102.0,112.4,110.3,164.3*[activator],90*,21,112.4*,1.8,101.8,100.5,103.7,102.9,109.5
CC(=O)Nc1ncc2c(n1)CC(c1ccco1)CC2=O (stereo not drawn),97.6,97.1,98.8,93.7,14,26,.,.,.,.,.,.,.
